Measurements from PubChem BioAssay (NCI).
This is part of a sample that, as a whole, favours compounds with a hit. Of some 79,000 tested, about 15% had one in any assay. Values without a mark were called inactive. Calls of active or inactive are those of the source. No stated cut-off is given here; in the data, active means growth inhibition above about 70%; inactive means the rest.

Key:
[1] = NCI Yeast Anticancer Drug Screen. Data for the rad50 strain (AID 155);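 further: 0% = growth of vehicle-only cultures of the same strain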; settings: S. cerevisiae rad50 strain growth inhibition, stronger effect = higher value
Procedure, shortened: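 Cells are treated with compound, grown, and their growth is then scored against vehicle-only cultures of the same repair-deficient yeast strain.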

[2] = NCI Yeast Anticancer Drug Screen. Data for the mec2-1 strain (AID 157); settings: S. cerevisiae mec2-1 strain, stronger effect = higher value
Procedure, shortened: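 Yeast mec2-1 mutant treated with compound. Readout: growth inhibition vs vehicle controls.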

[3] = NCI Yeast Anticancer Drug Screen. Data for the sgs1 mgt1 strain (AID 161);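 further: 0% = growth of cultures given vehicle only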; settings: S. cerevisiae sgs1 mgt1 strain, stronger effect = higher value
Procedure, shortened: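 Genetically altered yeast, compound exposure, growth inhibition relative to vehicle.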

[4] = NCI Yeast Anticancer Drug Screen. Data for the cln2 rad14 strain (AID 165);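 further: 0% = growth equal to vehicle treated cultures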; settings: S. cerevisiae cln2 rad14 strain, stronger effect = higher value
Procedure, shortened: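 cln2 rad14 yeast strain; compound exposure; growth inhibition read vs vehicle controls.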

[5] = NCI Yeast Anticancer Drug Screen. Data for the bub3 strain (AID 167); settings: S. cerevisiae bub3 mutant strain, stronger effect = higher value
Procedure, shortened: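 Part of a panel of yeast mutants defective in DNA damage repair or cell cycle regulation. Each strain is grown with compound, and inhibition is calculated relative to solvent-treated cultures.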

[6] = NCI Yeast Anticancer Drug Screen. Data for the mlh1 rad18 strain (AID 175); settings: S. cerevisiae mlh1 rad18 strain growth inhibition, stronger effect = higher value
Procedure, shortened: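 Yeast w/ defined DNA-repair lesions; compound exposure; growth vs vehicle controls → % inhibition.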

[7] = at 5.0 µM (retest, dose inferred, filed as 0.5)
[8] = at 50.0 µM (retest, dose inferred, filed as 5.0)

Compound | growth inhibition [1, 7] | growth inhibition [1, 8] | growth inhibition ([1]; at 50.0 µM) | growth inhibition [2, 7] | growth inhibition [2, 8] | growth inhibition ([2]; at 50.0 µM) | growth inhibition [3, 7] | growth inhibition [3, 8] | growth inhibition ([3]; at 50.0 µM) | growth inhibition [4, 7] | growth inhibition [4, 8] | growth inhibition ([4]; at 50.0 µM) | growth inhibition [5, 7] | growth inhibition [5, 8] | growth inhibition ([5]; at 50.0 µM) | growth inhibition [6, 7] | growth inhibition [6, 8] | growth inhibition ([6]; at 50.0 µM)
NCCOB(c1ccccc1)c1ccccc1 | 12% | 99% (active) | 53.1% | 0% | 99% (active) | 54.2% | 3% | 99% (active) | 50.5% | 8% | 99% (active) | 99% (active) | 1% | 99% (active) | 99.3% (active) | 5% | 99% (active) | 51.3%
CC(C)C(C)(C(=O)O)C(C)C | 0% | 1% | 13.8% | 3% | 2% | 2.1% | 2% | 3% | 5.6% | -3% | 4% | 67% | -1% | 0% | -5.5% | 1% | 0% | 2.75%
Cc1ccc(N=Nc2ncccc2O)cc1C | -157% | 95% (active) | 98.8% (active) | -49% | 95% (active) | 98.2% (active) | -67% | 95% (active) | 98.4% (active) | -64% | 93% (active) | 87.4% (active) | -85% | 96% (active) | 97.7% (active) | -121% | 95% (active) | 98.2% (active)
O=S1OCCS1 (stereo not given) | 10% | 87% (active) | 98.8% (active) | 4% | 90% (active) | 99% (active) | 11% | 87% (active) | 98.5% (active) | -3% | 74% (active) | 97.4% (active) | -1% | 92% (active) | 99.2% (active) | 7% | 95% (active) | 98.7% (active)
NCCC1=CCCCC1 | 1% | 95% (active) | 88.2% (active) | 5% | 97% (active) | 90.5% (active) | 2% | 98% (active) | 88.3% (active) | -7% | 96% (active) | 35.6% | -4% | 96% (active) | 65% | -2% | 97% (active) | 90% (active)
COC(=O)C1(C)CCc2c(ccc3cccc(OC)c23)C1=O (stereo not given) | 0% | 99% (active) | 1.65% | 0% | 98% (active) | 21% | 2% | 98% (active) | 66.9% | -9% | 97% (active) | -3.75% | 20% | 99% (active) | 86.8% (active) | 1% | 99% (active) | 44.5%
CCC(CO)Nc1nc2cc(Br)ccc2c2ccc(Br)cc12 (stereo not given) | 36% | 92% (active) | 92.6% (active) | 10% | 96% (active) | 95.5% (active) | 62% | 93% (active) | 96.2% (active) | 8% | 93% (active) | 93.8% (active) | 47% | 94% (active) | 91.9% (active) | 18% | 93% (active) | 95.8% (active)
Nc1ncnc(N2CCOCC2)c1N | -1% | -5% | 11.7% | 0% | 0% | 29.6% | 3% | 0% | 0.95% | -7% | 2% | 83.8% (active) | -3% | -2% | -10.7% | -4% | -6% | 83.5% (active)
COc1cccc(/C=N/NC(=O)c2c(-c3ccccc3)noc2C)c1O | 47% | 70% (active) | 85% (active) | 26% | 86% (active) | 84.1% (active) | 45% | 82% (active) | 89.2% (active) | 25% | 51% | 83.3% (active) | 42% | 85% (active) | 85.5% (active) | 58% | 87% (active) | 81.8% (active)
O=C(/C=C/c1ccc(O)cc1)c1cc(Cl)ccc1O | 10% | 96% (active) | 95.7% (active) | 6% | 97% (active) | 95.7% (active) | 36% | 97% (active) | 92.4% (active) | -4% | 97% (active) | 94.2% (active) | 4% | 97% (active) | 96.5% (active) | 7% | 96% (active) | 93.3% (active)
COC(=O)C(=O)N(c1cc(C)ccc1C)c1cc(C)ccc1C | -1% | 85% (active) | 96.2% (active) | 1% | 73% (active) | 95.3% (active) | 0% | 57% | 95% (active) | 6% | 26% | 63.1% | 3% | 59% | 94.3% (active) | -3% | 81% (active) | 92.7% (active)
CCOc1ccc(N=NS(=O)(=O)O)cc1 | -8% | 14% | 61.1% | -11% | -23% | -5.45% | -12% | -24% | -6.5% | -29% | -88% | 15% | -7% | -13% | -23.1% | -2% | -5% | 9.4%
CCCC(=O)Nc1cc([N+](=O)[O-])ccc1O | -129% | 97% (active) | 99.3% (active) | -38% | 98% (active) | 90% (active) | -51% | 88% (active) | 63.2% | -57% | 84% (active) | 96.7% (active) | -57% | 97% (active) | 95.2% (active) | -127% | 93% (active) | 98% (active)
COc1ccc2ccnc(Cc3ccc(OCc4ccccc4)c(OC)c3)c2c1 | 42% | 42% | 89.5% (active) | 27% | 27% | 87.3% (active) | 28% | 28% | 89.7% (active) | 12% | 12% | 87% (active) | 28% | 28% | 86.5% (active) | 29% | 29% | 86% (active)
c1ccc(OCCCOc2ccccc2)cc1 | 4% | 2% | -4.15% | -1% | -4% | 10.8% | 4% | 3% | 13% | 3% | -9% | -5.75% | 7% | 25% | 10.3% | 2% | -1% | 61.9%
COC(=O)NNc1c([N+](=O)[O-])cnn(-c2ccccc2)c1=O | 18% | 56% | 14.9% | -5% | 10% | 0.55% | -1% | -14% | 14% | 9% | 32% | 30% | 11% | 26% | 0.9% | -11% | -12% | -8.15%
CSC(=S)NN=C(c1ccccc1)c1ccccc1 | 9% | 97% (active) | 55.6% | 13% | 99% (active) | 39.4% | 18% | 99% (active) | 69.8% | 7% | 91% (active) | 53.9% | 0% | 98% (active) | 86.2% (active) | 16% | 99% (active) | 81.8% (active)
CCOC(=O)c1cnn(-c2ccccc2)c1N | 62% | 98% (active) | 88.8% (active) | 26% | 99% (active) | 92.8% (active) | 18% | 98% (active) | 89.4% (active) | 15% | 97% (active) | 86.6% (active) | 63% | 98% (active) | 90.2% (active) | 23% | 98% (active) | 88.2% (active)
COc1cc(C)cc2c(-c3c(O)cc(O)c4c3C[C@H](C)N[C@H]4C)cc(-c3cc(-c4c(O)cc(O)c5c4C[C@H](C)N[C@H]5C)c4cc(C)cc(OC)c4c3O)c(O)c12 | -6% | 27% | -28.4% | -10% | -12% | -27.8% | -14% | -7% | 18.7% | 0% | 1% | 87% (active) | 0% | -23% | -48.5% | -18% | 27% | 2.7%
CCCCNC(=S)NC1OC(CO)C(O)C(O)C1O (stereo not given) | 2% | 7% | 99.3% (active) | 2% | 10% | 99.4% (active) | -1% | 0% | 99.5% (active) | -4% | -3% | 99% (active) | -4% | -4% | 99.2% (active) | -1% | 20% | 99% (active)
